SMILES strings stand for the structures. The campaign covered roughly 290,000 compounds. About 3,000 (1%) were called active. The sample holds actives, similar compounds and a random draw of the others, so the mix is not that of the screen. Values without a mark were called inactive. Rule as the data show it: active = inhibition mostly above about 36% (no sharp cut-off); inactive = mostly below about 34%.

The inhibition is the change of the read-out against control, counted positive when it falls.

The assay is described as follows: NOD1 signaling inhibitors, primary screen, cell-based, luminescence, uHTS (AID 1578).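 Also: HEK-293T reporter cells stimulated with the NOD1 agonist gamma-tri-DAP.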 The following applies: NOD1-driven NF-kB luciferase reporter cells, at 4 µM, hits give high values.
As for `COc1ccc([C@@H]2[C@@H]3C(=O)N(C(C)(C)C)C(=O)[C@@H]3[C@]3(Cc4ccc(Cl)cc4)C(=O)N(c4cccc(C)c4)C(=O)N23)cc1`, the inhibition is 13.2%.

For `CC(C)Cc1ccc(C(C)C(N)=NCCc2ccccc2)cc1` (stereo not drawn), the inhibition was -10.4%.

In the case of `Clc1ccc(C2Nc3ccccc3-n3cccc32)cc1` (stereo not drawn), the inhibition is -20.2%.

Consider `CC1(C)SC(=S)N(/N=C/c2ccccc2O)C1N(O)C(=O)Nc1ccccc1` (stereo not drawn), for which the inhibition is -1.1%.

`O=C(O)CC(C(=O)O)N1C(=O)/C(=C/C=C/c2ccco2)SC1=S` (stereo not drawn): the inhibition was -8.8%.

Regarding `CC(C)C(NC(=O)C(C)N1C(=O)c2ccccc2C1=O)c1ccccc1` (stereo not drawn), the inhibition is -7.4%.

On to `N#CC1=C(N)Oc2ccc3ccc(O)cc3c2C1c1cccnc1` (stereo not drawn), for which the inhibition was -18.7%.

With `O=C(Cc1ccccc1)NCC(=O)N1CCN(c2ccccc2)CC1`, the inhibition is -14.1%.

For the compound `CCn1nc(C)cc1-c1nnc(Sc2ncc([N+](=O)[O-])s2)n1C`, the inhibition was 35.4% (active).

In the case of `COc1ccc(OC)c(S(=O)(=O)N2CCN3CCCC3C2)c1` (stereo not drawn), the inhibition is -16.6%.

For the compound `Cc1ccc(Nc2nc(CSc3nnc(-c4cccnc4)n3-c3ccccc3C)cs2)cc1`, the inhibition is 87% (active).

Turning to `Cc1cc(C(F)(F)F)c(C#N)c(SCC(=O)Nc2nc3ccccc3s2)n1`, the inhibition was -5.2%.

For `O=S(=O)(N/N=C\c1c(F)cccc1Cl)c1ccc(Cl)cc1`, the inhibition was -0.4%.

For `Cc1cc(Cl)cc(C)c1OCCNCc1ccccc1`, the inhibition is -43.1%.

`Nc1c(S(=O)(=O)O)cc(NC(=O)c2ccccc2)c2c1C(=O)c1ccccc1C2=O`: the inhibition was 11.8%.

For `O=[N+]([O-])c1cc(/C=N\Nc2ccccn2)ccc1Cl`, the inhibition is -18.5%.

Consider `CC(C)(C)C1CCC(=O)N(CCSc2ccccc2)CC1` (stereo not drawn), for which the inhibition is -65%.

Turning to `Cc1nn(-c2ccccc2Cl)c(Cl)c1/C=N/Nc1nc2ccccc2s1`, the inhibition was 87.9% (active).

For the compound `CCOC(=O)N1CCN(C(=O)CN(C2CCCCC2)S(=O)(=O)c2c(C)cc(C)cc2C)CC1`, the inhibition is -2.2%.

Consider `O=C(CCc1ccccc1)NC(NC(=S)Nc1ccc(Cl)cc1)C(Cl)(Cl)Cl` (stereo not drawn), for which the inhibition is 19.9%.

As for `C=CCn1c(C)cc(C2=NNC(=NCC)SC2)c1C`, the inhibition was 103% (active).

As for `O=C(OCc1ccccc1)c1cccnc1Cl`, the inhibition was -18.1%.

As for `CCCNC(=O)c1cc(S(=O)(=O)N2CCc3ccccc32)cn1C`, the inhibition was 30.1%.

Consider `CC(C)(C)c1ccc(/C=N/Nc2cccc(C(=O)O)c2)cc1`, for which the inhibition is -13.1%.

With `Cc1nn(C)cc1/C=N\NC(=O)Cc1ccc([N+](=O)[O-])cc1`, the inhibition is -27.7%.

Consider `Cn1ccs/c1=N\C(=O)Nc1cccc(C(F)(F)F)c1`, for which the inhibition is -21.9%.

As to `COc1ccc(O)c(/C=C2/SC(=S)N(Cc3ccccc3)C2=O)c1`, the inhibition was -3.5%.

Consider `COc1ccc(NC(=O)Nc2cccc3ccccc23)c(OC)c1`, for which the inhibition is 19.9%.

For the compound `Nc1nc(-c2ccccc2)cc(N2CCCCC2)n1`, the inhibition is 6.2%.

As for `O=C(CCC(=O)Nc1nnc(C2CCCCC2)s1)NCc1ccc(F)cc1`, the inhibition is -10.8%.

For the compound `C=CCN1C(=O)/C(=C2/C(=O)N(CC(=O)O)c3ccccc32)S/C1=N/c1nccs1`, the inhibition is -5.4%.

As for `Oc1c(Br)cc(/C=N/NC(=S)NCc2ccco2)cc1Br`, the inhibition is 15%.

Take `COc1ccc(/C=C2\SC(=O)N(CCNC(=O)Cc3coc4cc(C)ccc34)C2=O)cc1OC`: the inhibition is -2.7%.

With `COc1ccc(CCNC(=O)Cn2c(=O)n(-c3cc(F)ccc3F)c(=O)c3sccc32)cc1OC`, the inhibition is -47.6%.

As to `CCO[C@H]1OC(C(=O)O)=C[C@@H](c2ccc3c(c2)OCO3)[C@@H]1CCCO`, the inhibition is -10.4%.

As to `Cc1cc(C)n(C(=O)/C(C#N)=C/N(C)C)n1`, the inhibition is -47.6%.

Consider `Cc1cccc(NC(=S)NCCC(C)C)c1`, for which the inhibition is 69.1% (active).

In the case of `Cc1ccc(CSC2=NCCN2C(=O)C(C)Oc2ccccc2)cc1` (stereo not drawn), the inhibition is -38.3%.

In the case of `CCOc1ccc(OCc2ccc(C(=O)N/N=C(\C)c3ccccn3)cc2)cc1`, the inhibition was 91.6% (active).

For `O=C(CCCOc1ccccc1)Nc1nncs1`, the inhibition is 2.6%.

Turning to `O=C(CNC(=O)c1ccc2c(c1)OCO2)N/N=C/c1cccc([N+](=O)[O-])c1`, the inhibition was -59.4%.

For `CN1C2=CC=CC=CC2=[N+](C)C12C=CC(=[N+]([O-])[O-])C=C2[N+](=O)[O-]` (stereo not drawn), the inhibition was -35.5%.

`O=C(O)CCn1c(SCCOc2ccccc2)nc2ccccc21`: the inhibition was -29.9%.

Turning to `CCOC(=O)C1=C(C)N(c2ccccc2)C(=O)NC1c1cccc([N+](=O)[O-])c1` (stereo not drawn), the inhibition is -25.4%.

As to `COc1ccc2nc(NC3=NC(c4ccccc4)CC(=O)N3)nc(C)c2c1` (stereo not drawn), the inhibition was -18.7%.

Take `Cc1cccc(C(=O)C2CCN(S(=O)(=O)c3cccc(C(=O)O)c3)CC2)c1`: the inhibition is 12.2%.

Take `CCN1CCN(C(=O)c2cc(COc3ccc4ncccc4c3)on2)CC1`: the inhibition was 26.3%.

On to `Cc1ccc(SCC(=O)N2N=CCC2c2ccccc2)cc1` (stereo not drawn), for which the inhibition was -19.9%.

On to `Cn1c(O)c(C=Nc2ccc(N3CCOCC3)cc2)c(=O)n(C)c1=S`, for which the inhibition is -14.6%.

For the compound `C1=Nc2c(Nc3ccccc3)ncnc2Oc2ccccc21`, the inhibition was -21%.

`C=CCn1c(SCCOc2ccc(OC)cc2)nnc1C(C)NC(=O)Cc1ccc(OC)cc1` (stereo not drawn): the inhibition was 74.9% (active).

With `CC1=Nn2c(nc(-c3ccccc3)c2-c2ccccc2)NC(=O)C1Br` (stereo not drawn), the inhibition was 1.4%.

For the compound `COc1ccc(-c2nnc(SCC(=O)c3cc(C)n(Cc4cccs4)c3C)o2)cc1`, the inhibition is -40.4%.

Regarding `COc1cccc(-c2nnc3sc(C4CCCCC4)nn23)c1`, the inhibition was 96.4% (active).

With `O=C(CSc1nnc(NC(=O)C2CC2)s1)NCc1ccc(F)cc1`, the inhibition was -10%.

With `CC(C)(C)c1[nH]nc2c1C(c1ccsc1)C(C#N)=C(N)O2` (stereo not drawn), the inhibition is 59.2% (active).

Take `CCCNC(=O)c1ccc(N2CCC3(CC2)CC(c2ccccc2)=NO3)c(NC(=O)c2ccccc2)c1`: the inhibition is 21.3%.

With `COc1ccccc1-c1cn[nH]c1-c1ccc(OCc2ccccc2F)cc1O`, the inhibition is 0%.

As to `CCOC(=O)C1=C(CC)Nc2ccccc2N=C1NC(=O)CCN1C(=O)C2CCCCC2C1=O` (stereo not drawn), the inhibition was -14.8%.

Consider `C=CCN1C(=O)C(CC(=O)O)SC1=Nc1ccc(N=Nc2ccccc2)cc1` (stereo not drawn), for which the inhibition is -20.5%.

As for `Cc1ccc(S(=O)(=O)/N=C(/c2ccccc2)N2CCOCC2)cc1`, the inhibition is 7.1%.

As to `CC1=C(C(=O)OCc2ccccc2)C(c2ccc(Cl)cc2)NC(=O)N1C` (stereo not drawn), the inhibition is -1.2%.

On to `Cc1ccc(NC(=O)CCNC(=O)c2ccco2)cc1Cl`, for which the inhibition was -23.6%.
